Laboratory results published in PubChem BioAssay AID2284385 (EPA ToxCast).
Active and inactive are the calls of the source. How the source made its calls: active means hit-call score of the fitted dose curve at least 0.9, where 1 is the maximum; inactive means score below 0.9.

Target: human Peroxisome proliferator-activated Receptor alpha (PPARa), PPARA (gene 5465) (UniProt Q07869)
Assay: ERF_TW_NR_COA_hPPARA: Eurofins (ERF) Nuclear Receptor (NR) Functional Coactivator Assay for human Peroxisome proliferator-activated Receptor alpha (PPARa) Agonism & Antagonism, conducted at Taiwan lab site
Procedure: ERF_TW_NR_COA_hPPARA is a biochemical, single-readout assay that uses extracted gene-proteins in a cell-free assay. Measurements were taken 3 hours after chemical dosing in a 96-well plate. See PPARalpha Human NHR Functional Agonist Coactivator Assay, Panlabs.ERF_TW_NR_COA_hPPARA is an assay component calculated from the ERF_TW_NR_COA_hPPARA assay. It is designed to measure FRET using a type of binding reporter as detected by fluorescence intensity of GW7647 with fluorimetry technology.Data from the assay component ERF_TW_NR_COA_hPPARA was analyzed at the assay endpoint, ERF_TW_NR_COA_hPPARA, in the positive analysis fitting direction relative to DMSO as the negative control and baseline of activity. Using a type of binding reporter, gain-of-signal activity can be used to understand changes in binding as they relate to gene PPARA. To generalize the intended target to other relatable targets, this assay endpoint is annotated to the nuclear receptor intended target family, where the subfamily is non-steroidal.
Human recombinant peroxisome proliferators-activated receptor alpha (PPARA, PPARa, PPAR-alpha) hPPAR, NR1C1) receptors expressed in insect are used. Test compound and/or vehicle is incubated with the 2.5 nM receptors and binding buffer in modified kit buffer pH 7.4 for 3 hours at RT. Determination of the amount of complex formed is read microplate reader (excitation:337 nm, emission: 520/490 nm). Test compound-induced increase fluorescence by 50 percent or more (>/=50%) relative to the 1 uM GW7647 response indicates possible PPARa receptor agonist activity. Test compound-induced inhibition of 20 nM GW7647-induced fluorescence response by 50 percent or more (>/=50%) indicates receptor antagonist activity.

Sequence of human Peroxisome proliferator-activated Receptor alpha (PPARa), PPARA (gene 5465) (Q07869 whole entry, looked up): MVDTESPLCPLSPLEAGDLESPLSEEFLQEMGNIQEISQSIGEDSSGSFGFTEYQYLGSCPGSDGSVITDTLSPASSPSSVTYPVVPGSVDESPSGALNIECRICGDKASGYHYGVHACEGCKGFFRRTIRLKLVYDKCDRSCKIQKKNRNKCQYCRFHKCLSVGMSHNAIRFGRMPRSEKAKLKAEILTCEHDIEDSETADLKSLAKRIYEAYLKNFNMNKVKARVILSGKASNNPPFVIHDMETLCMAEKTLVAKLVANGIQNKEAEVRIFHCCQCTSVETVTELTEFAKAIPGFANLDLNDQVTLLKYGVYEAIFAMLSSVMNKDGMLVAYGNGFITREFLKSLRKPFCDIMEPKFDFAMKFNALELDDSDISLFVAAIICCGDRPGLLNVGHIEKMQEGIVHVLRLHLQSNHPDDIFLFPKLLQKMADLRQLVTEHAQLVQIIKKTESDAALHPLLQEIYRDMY

Row | Compound | AC50 | outcome
1 | O=C(O)C(F)(F)C(F)(F)C(F)(F)C(F)(F)C(F)(F)C(F)(F)C(F)F | 31.1 µM (active) | 
2 | O=C(CC(=O)C(F)(F)C(F)(F)C(F)(F)F)c1cccs1 |  | inactive
3 | O=C(O)CCC(F)(F)C(F)(F)C(F)(F)F |  | inactive
4 | CC(C)(Oc1ccc(C(=O)c2ccc(Cl)cc2)cc1)C(=O)O | 15.7 µM (active) | 
5 | CN(CCOc1ccc(CC2SC(=O)NC2=O)cc1)c1ccccn1 (configuration not stated) |  | inactive
6 | O=C(Cl)C(F)(F)C(F)(F)C(F)(F)C(F)(F)C(F)(F)C(F)(F)F | 31.6 µM (active) | 
7 | O=C(O)C(F)(F)C(F)(F)C(F)(F)C(F)(F)C(F)(F)C(F)(F)C(F)(F)C(F)(F)Cl |  | inactive
